Screening data deposited in PubChem by The Scripps Research Institute Molecular Screening Center.
A selection: hits, their analogues and other compounds. The true share with any hit is near 4.1%.
hgDAF12 agonist = agonists of H. glycines DAF-12 nuclear receptor. HEK293 GAL4-hgDAF12 UAS-luciferase reporter, agonist luminescence; normalized to butyrate control. activation, % at 6.8 µM. actives 1.8% (n = 370,000);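 active = activation above a cutoff set at the mean of all screened compounds plus 3 SD, cut at about 10% in these data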;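 also: 0% = DMSO wells and 100% = sodium butyrate wells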
DAX1 inh-1 = inhibitors of DAX1 repression of SF-1 activated StAR promoter; AID 652010; HEK293T StAR-luciferase reporter, SF-1/DAX-1 repression relief; actives 1.1% (n = 370,000); inhibition, % at 6.8 µM;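 active = inhibition above the mean over all tested compounds plus 3 SD, cut at about 3.6% in these data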;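 also: 0% = DAX-1 cells with DMSO and 100% = cells lacking DAX-1 with DMSO; higher inhibition means more luminescence from relief of DAX-1 repression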
hcDAF-12 act = H. contortus DAF-12 activation, primary screen; HEK293 hcDAF-12 lit1-tk-luc reporter, luminescence; 0% DMSO, 100% Δ7-dafachronic acid; activation, % at 6.8 µM; actives 1.4% (n = 370,000); AID 652067;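 active = activation above the mean of all tested compounds plus 3 SD, cut at about 5.5% in these data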;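 also: 100% = response to 3 µM Δ7-dafachronic acid high control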
ssDAF-12 act = activates DAF-12 receptor from parasite S. stercoralis. HEK293 ssDAF-12/GRIP1 lit1-tk-luc reporter, luminescence; % of 3 µM dafachronic acid response. activation, % at 6.8 µM. actives 1% (n = 370,000). AID 652126;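 active = activation above the mean over all tested compounds plus 3 SD, cut at about 0.9% in these data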;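 also: 0% = DMSO-only wells and 100% = 3 µM delta7-dafachronic acid wells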
DAX1 inh-2 = NR0B1 (DAX1) inhibition; HEK293 Gal4-DAX1 luciferase reporter, luminescence; inhibition, % at 6.75 µM; actives 0.99% (n = 340,000);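 active = inhibition above the mean over all tested compounds plus 3 SD, cut at about 4.2% in these data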;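 also: 0% = DAX1-transfected cells with DMSO and 100% = empty-vector control cells with DMSO; inhibition shows as a rise in luminescence from relieved DAX1 repression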
DAX1 inh confirm = confirmation of human DAX1 (NR0B1) inhibitors; inhibition, % at 6.8 µM; AID 652134; shares compounds with DAX1 inh-1; HEK293T StAR-promoter luciferase reporter, SF-1/DAX-1 repression; actives 87% (n = 2,400);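 active = inhibition above the average of every tested compound plus 3 SD, cut at about 3.8% in these data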;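 also: 0% = DAX-1 cells with DMSO and 100% = no DAX-1 control cells with DMSO; active compounds raise luminescence by relieving repression of the StAR reporter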
SF1 AF2mut Luc = counter-screen for DAX1 inhibitors: nonselective inhibitors with SF-1 AF2 mutant; actives 78% (n = 2,400); shares compounds with DAX1 inh-1; HEK293 StAR-luciferase, luminescence; AID 652136; inhibition, % at 6.8 µM;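 active = inhibition above the mean of all tested compounds plus 3 SD, cut at about 3% in these data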;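 also: 0% = DAX-1 transfected cells with DMSO and 100% = cells without DAX-1 with DMSO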
LXR ag = counter-screen for hcDAF-12 agonists: agonists of human LXR-beta; shares compounds with hcDAF-12 act; activation, % at 6.8 µM; 3,400 tested, under 10 active; HEK293 Gal4-LXR tk-luc reporter, luminescence, 24 h; normalized: DMSO 0%, positive control 100%;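 active = mean percent activation of the reporter above a cutoff set as the average over tested compounds plus their standard deviation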
Target sequence (P55055 whole entry, looked up, the tested form may be a part): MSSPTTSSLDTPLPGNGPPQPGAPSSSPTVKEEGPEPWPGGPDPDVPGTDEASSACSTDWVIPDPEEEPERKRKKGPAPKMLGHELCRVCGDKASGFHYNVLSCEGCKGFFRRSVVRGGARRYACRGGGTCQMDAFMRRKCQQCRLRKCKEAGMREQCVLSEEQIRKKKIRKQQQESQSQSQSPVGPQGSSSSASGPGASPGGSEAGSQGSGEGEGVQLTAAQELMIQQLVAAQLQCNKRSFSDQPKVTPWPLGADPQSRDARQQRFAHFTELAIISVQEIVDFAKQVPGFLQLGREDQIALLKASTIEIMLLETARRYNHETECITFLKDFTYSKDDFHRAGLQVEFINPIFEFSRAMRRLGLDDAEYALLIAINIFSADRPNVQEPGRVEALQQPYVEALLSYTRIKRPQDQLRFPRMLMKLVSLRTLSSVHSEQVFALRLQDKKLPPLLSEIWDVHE
hcDAF12 ag = confirmation of H. contortus DAF-12 agonists. shares compounds with hcDAF-12 act. HEK293 hcDAF-12 lit1-tk-luc reporter, luminescence; % of Δ7-dafachronic acid response. activation, % at 6.8 µM. actives 61% (n = 3,400);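 active = mean activation across triplicate tests above the threshold derived from the earlier primary screen, cut at about 5.5% in these data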;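 also: 0% = DMSO only wells and 100% = 3 µM Δ7-dafachronic acid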
hgDAF12 conf = hgDAF-12 agonism, confirmation assay; shares compounds with hgDAF12 agonist; HEK293 GAL4-hgDAF12 luciferase reporter, agonist mode; percent of butyrate response; activation, % at 6.8 µM; actives 80% (n = 3,300);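 active = mean activation over triplicate wells above the hit cutoff derived from the earlier primary screen, cut at about 11% in these data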;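 also: 0% = DMSO low control and 100% = 2 mM sodium butyrate high control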
LXR ag 2 = activates human LXR-beta, counter-screen for DAF-12 agonists | activation, % at 6.8 µM | shares compounds with hgDAF12 agonist | 3,300 tested, under 10 active | HEK293 Gal4-LXR luciferase reporter, 24 h;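 active = mean activation of the triplicate above a set limit carried over from the primary screen, none filed active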
Active calls of the source: *; · = not tested or not shown.

SMILES	hgDAF12 agonist	DAX1 inh-1	hcDAF-12 act	ssDAF-12 act	DAX1 inh-2	DAX1 inh confirm	SF1 AF2mut Luc	hgDAF12 conf	LXR ag 2	others
C=CCN(C)CC#Cc1ccc(OC)cc1	-2	0	-2	0	·	·	·	·	·
N#Cc1ccccc1OCC(=O)Nc1ccc2c(c1)OCO2	20*	5.9*	2	0	4	6.5*	4.0*	13*	0
O=C(/C=C/c1ccc(Cl)cc1)Nc1nccs1	24*	11*	8.6*	1	0	18*	10*	20*	1	LXR ag=2;hcDAF12 ag=7.7*
O=C(NCc1ccccc1Cl)c1ccc(CSc2nc3ccncc3[nH]2)cc1	-2	-1	-3	-1	-1	·	·	·	·
CCn1c(=O)c(C(=O)CN2CCOCC2)c(N)n(Cc2ccccc2)c1=O	2	0	-3	-1	0	·	·	·	·
COc1cccc(C2NC(=S)NC(C)=C2C(C)=O)c1 (stereo not drawn)	-2	1	0	-1	·	·	·	·	·
CC1Sc2ccc(C(=O)Nc3ncccc3O)cc2NC1=O (stereo not drawn)	18*	13*	5	0	2	8.3*	3.2*	15*	1
O=C(NC1CCCCN(Cc2ccc(OC(F)(F)F)cc2)C1=O)c1ccc2ccccc2c1 (stereo not drawn)	2	0	0	-1	·	·	·	·	·
COc1ccc(OCCOCCN2CCc3ccccc3C2)cc1	0	0	0	0	-1	·	·	·	·
CCOc1ccc2cc(C3CC(c4ccco4)=NN3S(C)(=O)=O)c(Cl)nc2c1 (stereo not drawn)	-4	-1	-1	-1	0	·	·	·	·
O=C(Nc1ccc2c(c1)OCO2)c1ccc(Cl)cc1Cl	18*	16*	11*	0	0	14*	5.0*	17*	1	LXR ag=2;hcDAF12 ag=6.6*
Cc1nc2ccc(-c3nc4ccccc4o3)cc2[nH]1	20*	5.2*	3	0	0	15*	8.8*	22*	1
COc1ccc(C(=O)Nc2nnc(SCC(=O)Nc3ccc(NC(C)=O)cc3)s2)c(OC)c1	14*	13*	8.7*	1	9.3*	14*	7.2*	19*	1	LXR ag=1;hcDAF12 ag=7.6*
Cc1ccc(NC(=O)CCc2c(C)nn(-c3ccc(N4CCCCC4)nn3)c2C)cc1C	3	2	-1	-1	1	·	·	·	·
O=C(Nc1nc2ncccn2c1-c1ccccc1)c1ccccc1	0	-1	-2	-1	·	·	·	·	·
Cc1ccc(C2=CCN(C)C(=O)N2c2ccc([N+](=O)[O-])cc2)cc1	4	0	0	-1	·	·	·	·	·
Cc1cccnc1NC(=O)c1ccc(S(=O)(=O)N2CCCCC2)cc1	2	2	0	-1	2	·	·	·	·
C(=N\NC1=Nc2cccc3cccc1c23)/c1ccccc1	23*	6.6*	18*	4.5*	5.7*	13*	9.5*	27*	1	LXR ag=2;hcDAF12 ag=21*
Cc1cccn2c(=O)c3cc(C(=O)NCCCOC(C)C)sc3nc12	-1	0	1	-1	2	·	·	·	·
COc1ccc(S[C@]2(C(=O)NCC(C)C)CC(=O)N[C@@H]2c2ccc(OC)cc2)cc1	0	0	0	-1	·	·	·	·	·
COc1cc(/C=C2/C(=O)N(C)C(=S)N2C)ccc1OCc1cccc(F)c1	-2	0	0	-2	-1	·	·	·	·
COc1cc2c(c(OC)c1OC)CC(c1ccccc1)=C(c1ccccc1)CC2NC(=O)C(F)(F)F (stereo not drawn)	-1	1	0	-1	·	·	·	·	·
COc1ccccc1C(=O)NNC(=O)c1cccc(Cl)c1	17*	5.6*	13*	1	1	14*	7.9*	16*	1	LXR ag=1;hcDAF12 ag=7.5*
O=c1c(-c2ccco2)nc2ccccc2n1C(c1ccccc1)c1nc2ccccc2[nH]1 (stereo not drawn)	16*	4.7*	5	0	·	3	2	10	0
Cc1ccc(CNC(=O)C2CCC(=O)N(CCc3ccc(Cl)cc3)C2)cc1 (stereo not drawn)	8	-1	0	-1	0	·	·	·	·
SMILES	hgDAF12 agonist	DAX1 inh-1	hcDAF-12 act	ssDAF-12 act	DAX1 inh-2	DAX1 inh confirm	SF1 AF2mut Luc	hgDAF12 conf	LXR ag 2	others
O=C(Nc1cnc2ccccc2c1)c1ccncc1	14*	5.5*	5	-1	1	11*	7.5*	14*	1
Clc1ccc(OCCSc2ncccn2)c(Br)c1	21*	5.5*	6.4*	1.8*	4.4*	16*	8.1*	22*	1
COC(=O)CSc1nc2ccc(C)cc2cc1C#N	26*	8.8*	7.2*	1.4*	5.9*	19*	11*	20*	1	LXR ag=1;hcDAF12 ag=4
CS(=O)(=O)N1N=C(c2cccs2)CC1c1ccccc1 (stereo not drawn)	2	0	0	-2	-2	·	·	·	·
Cc1nc(-c2ccccc2)sc1-c1ccn[nH]1	14*	9.2*	8.8*	0	3	16*	10*	17*	1	LXR ag=1;hcDAF12 ag=6
CCc1ccn2cc(-c3cc(-c4ccccc4)no3)nc2c1	-13	-2	-6	-3	-9	·	·	·	·
Cc1ccc(NC(=O)c2ccccc2)s1	20*	4.5*	6.9*	0	0	15*	11*	15*	1	LXR ag=1;hcDAF12 ag=8.3*
O=S(=O)(c1ccccc1)N1CCCc2nc(-c3ccc(F)cc3)ccc21	-1	0	0	-1	·	·	·	·	·
COc1ccc(C=NNc2nc3ccccc3s2)cc1	17*	11*	14*	0.9*	-1	22*	12*	16*	1	LXR ag=2;hcDAF12 ag=13*
